# Source: PubChem (several laboratories)
# The list is not random: actives were taken first. Their share in the collection is about 4.6%.
# HIF-2a block = inhibitors of HIF-2a; 786-0 RCC cells HIF-2a reporter, luciferase luminescence, overnight; 0.72% of 360,000 active; AID 624352; inhibition, % at 18.8 µM;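 active means inhibition of the luminescence signal of 40% or more relative to plate controls, in a single-dose primary screen at 18.75 µM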
# ABHD5 PLIN5 PPI = ABHD5-PLIN5 protein interaction inhibition; inhibition, % at 4 µM; 0.78% of 360,000 active; Q00G26+Q8WTS1; Split G. princeps luciferase complementation, luminescence, 4 h;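 active means inhibition above the mean inhibition across every tested compound plus 3 SD, cut at about 22% in these data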;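 further: 0% = DMSO only wells and the 100% control is not disclosed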
# Target sequence (Q00G26 whole entry, looked up): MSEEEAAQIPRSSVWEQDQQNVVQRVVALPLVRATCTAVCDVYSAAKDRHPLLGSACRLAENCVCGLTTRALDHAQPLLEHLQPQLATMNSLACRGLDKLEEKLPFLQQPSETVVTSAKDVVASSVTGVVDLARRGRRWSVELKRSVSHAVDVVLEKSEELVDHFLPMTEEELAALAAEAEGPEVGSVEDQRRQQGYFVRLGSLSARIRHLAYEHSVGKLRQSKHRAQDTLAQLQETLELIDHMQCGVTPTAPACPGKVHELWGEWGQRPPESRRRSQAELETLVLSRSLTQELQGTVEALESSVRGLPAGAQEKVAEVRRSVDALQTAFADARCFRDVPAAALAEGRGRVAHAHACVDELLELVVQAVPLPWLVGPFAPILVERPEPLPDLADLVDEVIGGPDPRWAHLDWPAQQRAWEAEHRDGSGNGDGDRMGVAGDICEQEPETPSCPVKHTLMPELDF
# Target sequence (Q8WTS1 whole entry, looked up): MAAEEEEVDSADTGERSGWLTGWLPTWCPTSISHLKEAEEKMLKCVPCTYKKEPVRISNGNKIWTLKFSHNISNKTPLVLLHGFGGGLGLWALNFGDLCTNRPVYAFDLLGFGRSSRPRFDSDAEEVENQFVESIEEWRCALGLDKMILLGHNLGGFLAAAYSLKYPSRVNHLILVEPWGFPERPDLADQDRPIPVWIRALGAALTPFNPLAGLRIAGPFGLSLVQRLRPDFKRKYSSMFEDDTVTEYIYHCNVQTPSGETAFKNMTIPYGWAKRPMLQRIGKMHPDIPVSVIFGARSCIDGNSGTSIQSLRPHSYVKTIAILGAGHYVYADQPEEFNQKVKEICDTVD
# Mdm2 MdmX PPI = human Mdm2/MdmX binding inhibition; O15151+Q00987; SaOS-2 split-luciferase Mdm2/MdmX complementation, luminescence; inhibition, % at 8 µM; 3% of 330,000 active;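 active means inhibition of at least 50% at 8 µM in the primary screen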
# CF NFkB block = blocks PAF-induced NF-kB reporter in cystic fibrosis cells | AID 588850 | inhibition, % at 5 µM | 0.86% of 360,000 active | KKLEB NF-kB-GFP reporter, GFP fluorescence overnight;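 active means at least 50% inhibition at 5 µM, scaled per plate between neutral and stimulator controls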;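 further: PAF is a Pseudomonas aeruginosa culture filtrate used as stimulus; plate controls were PAF-stimulated DMSO wells for no effect and unstimulated DMSO wells for full effect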
# Peg3 promoter = inhibitors of Peg3 promoter; HeLa PEG-Prom luciferase reporter, luminescence, overnight; AID 588405; 1.7% of 360,000 active; inhibition, % at 20 µM;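 active means inhibition of at least 50% at 20 µM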
# KKLEB tox = counter-screen for CF NF-kB inhibitors: cytotoxicity | 0.36% of 360,000 active | activity change (cytotoxicity), % at 5 µM | KKLEB CF airway cells viability, ATPlite luminescence, overnight; stronger effect = lower value; cells stimulated with P. aeruginosa culture filtrate;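 active means corrected activity change at or below -50% at 5 µM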
# * = called active by the depositor; · = not tested or not shown.
SMILES,HIF-2a block,ABHD5 PLIN5 PPI,Mdm2 MdmX PPI,CF NFkB block,Peg3 promoter,KKLEB tox
CSC(=S)NN=C(C)c1cccc(C)n1,-14.7,-6.2,·,76.0*,35.0,-9.6
CCC(=O)N1CCN(c2ccccc2NC(=O)COc2cc(C)ccc2C(C)C)CC1,4.6,0.7,43.7,8.1,52.0*,-3.2
CC(C)CN(C(=O)COC(=O)c1cccn1C)c1c(N)n(Cc2ccccc2)c(=O)[nH]c1=O,5.5,-3.4,5.9,-1.2,-0.1,-6.9
CCCOc1ccc(/C(CC)=N/NC(=O)C2(C)CC2(Br)Br)cc1 (stereo not drawn),1.6,-6.5,23.9,34.2,8.9,-51.6*
C=CCn1cc(-c2ccccc2)cc(C#N)c1=O,12.0,-6.0,3.8,8.3,0.7,-95.7*
Cc1ccnc(NC(=O)CCC(=O)c2cccs2)c1,51.1*,-6.1,23.6,0.2,20.6,-26.2
CC1=C(SCc2ccccc2)C(=O)c2ccccc2C1=O,29.1,-9.9,·,89.4*,85.3*,-44.0
CN(C)CCNC(=O)c1cccc(-c2cnc3c(NC=O)cc(-c4cccs4)cn23)c1,-38.8,8.4,·,2.5,52.9*,-13.5
C[C@@H]1CN([C@H](C)CO)C(=O)CCCn2nncc2CO[C@H]1CN(C)Cc1ccc2c(c1)OCO2,12.8,-1.9,·,-4.2,1.1,-4.4
Cc1noc2ncnc(Sc3ccc(Cl)cc3)c12,34.0,12.4,18.7,35.9,101.7*,-12.2
Cc1cc(SCC(=O)OC/C(O)=C(\C#N)c2nc3ccccc3[nH]2)c(C)cc1Br,7.0,-3.3,18.5,-10.6,51.0*,3.8
O=C1C(=O)c2cccnc2-c2ncccc21,89.6*,100.5*,·,89.9*,101.8*,-82.9*
Cc1cccc(NC(=S)N/N=C/c2ccc(Cl)c([N+](=O)[O-])c2)c1,-4.0,-5.9,6.2,-5.2,62.5*,-1.9
COc1cccc(C2Oc3ccccc3C3CC(c4cccs4)=NN32)c1 (stereo not drawn),-144.0,22.1*,-19.5,-26.0,-135.5,2.0
COc1ccccc1N1C(=O)C2CC(C)=C(C)CC2C1=O (stereo not drawn),9.4,-2.6,1.1,-5.8,6.6,-12.0
O=C(Nc1cccc(S(=O)(=O)N2CCOCC2)c1)C1CCN(S(=O)(=O)c2ccccc2)CC1,11.3,1.2,4.3,26.6,18.8,-9.7
Cc1ccccc1N=CC1=C(O)c2ccccc2C1=O,-13.0,-4.3,-31.2,-42.6,18.7,-59.6*
CCCCn1c(C)nc2cc(S(=O)(=O)N3CCOCC3)ccc21,11.1,3.8,6.6,24.4,1.2,-10.5
O=C(/C=C/c1cccc(F)c1)NCc1ccc2c(c1)OCO2,-71.8,-4.7,26.7,-4.8,-44.9,7.5
Clc1ccccc1-c1nnc2sc(CCc3ccccc3)nn12,6.8,-0.8,15.3,5.0,0.8,10.4
Cc1cc(-n2c(C)cc(C(=O)CSc3nnnn3-c3ccc(Cl)cc3)c2C)no1,-9.1,0.2,31.2,50.6*,6.9,-67.9*
Cc1ccc(OCC(O)CNC2CCCC2)c(C)c1 (stereo not drawn),5.6,0.7,3.6,-6.9,-3.3,-5.6
S=C(NCCC(c1ccccc1)c1ccccc1)Nc1ccccc1Cl,29.2,-11.0,1.1,-3.2,17.1,-0.2
Cn1c(=O)c([N+](=O)[O-])c(NCCCn2ccnc2)c2ccccc21,23.2,9.5,20.9,3.1,8.2,4.7
CC12CCC3c4cc(CN5CCOCC5)c(O)cc4CCC3C1CCC2=O (stereo not drawn),-23.6,2.3,·,6.0,10.9,-10.7
SMILES,HIF-2a block,ABHD5 PLIN5 PPI,Mdm2 MdmX PPI,CF NFkB block,Peg3 promoter,KKLEB tox
COc1ccc(OCC(O)CNCCOc2ccccc2OC)c(C(C)(C)C)c1 (stereo not drawn),25.9,-1.5,38.6,11.6,62.8*,2.0
CN(C)CCCNC(=O)C[C@H]1C[C@H](C(=O)N2CCCCC2)[C@@]2(C)c3[nH]c4cc(-c5ccco5)ccc4c3CCN2C1=O,-5.6,10.0,40.8,-10.7,65.3*,17.0
CCN1/C(=C/c2ccc3cc(C)cc(C)c3[n+]2CC)Sc2cc(C)ccc21,-15.1,7.9,·,-245.4,98.9*,-52.6*
Cc1ccccc1-n1sc2cc(F)ccc2c1=O,-29.6,91.4*,7.4,6.1,72.7*,0.6
O=c1c2cc(F)ccc2sn1-c1ccccc1,-124.8,98.6*,39.6,44.3,-21.6,-17.1
COc1cc(/C=N/O)ccc1OCc1ccc(Cl)cc1,·,·,-186.2,·,·,·
